The values that follow come from PubChem BioAssay (Tox21).

Unmarked numbers belong to inactive results. Results filed as inconclusive are left out. Activity calls are given as the source filed them. Unless noted, calls come from the whole dose curve; as a rule, active = well fitted curve in the direction sought with a large enough effect in the repeat runs; inconclusive = weak or mixed curves; inactive = no such curve, though single readings can be large; an effect the other way counts as inactive or inconclusive.

The target in test [1] is Progesterone receptor (Homo sapiens) (UniProt P06401). As to the kind of experiment: qHTS assay to identify small molecule agonists of the progesterone receptor (PR) signaling pathway (AID 1346784; calls by dose curve; note: nearly all actives have a fitted effect of over 30% in size). Put shortly:
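PR-UAS-bla HEK 293T cells (beta-lactamase reporter under UAS) in 2% charcoal-stripped FBS, dosed with 23 nL compound after 6 hr, incubated 16hr at 37C. LiveBLAzer B/G FRET substrate added, fluorescence read after 2 hours.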
For orientation: Quantitative high-throughput screening tests each substance at several concentrations.

Test [2] shares this target. As to the kind of experiment: qHTS assay to identify small molecule antagonists of the progesterone receptor (PR) signaling pathway (AID 1346795; active = well fitted inhibition curve with a large enough effect in the signal ratio in the repeat runs, not every such curve was filed as active; the % refers to the signal ratio). The gist of the method: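 PR-UAS-bla HEK293T cells with beta-lactamase reporter under UAS control, in 2% charcoal-stripped FBS, treated with compounds plus 1 nM promegestone (R5020, final) for 16 hr at 37C. Read-out: FRET beta-lactamase substrate fluorescence after 2 hr at room temperature.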

Test [3] is described as follows: qHTS assay to identify small molecule agonists of the progesterone receptor (PR) signaling pathway - cell viability counter screen (AID 1346799; calls by dose curve; note: nearly all actives have a fitted effect of over 45% in size; note: potency is the fitted concentration of half-maximal effect). Put shortly: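 Counter screen in the PR-UAS-bla HEK293T wells (2% charcoal-stripped FBS, 16 h compound exposure at 37 C) after the bla read. CellTiter-Glo added, 30 min at room temperature, luminescence read as cell viability.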

Test [4] in a line: qHTS assay to identify small molecule antagonists of the TGF-beta/Smad signaling pathway - cell viability counter screen (AID 1346824). Note: nearly all actives have a fitted effect of over 50% in size. Put shortly: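 SBE-bla HEK 293T cells, incubated overnight, then compound plus 0.25 ng/mL TGF-beta1 (stock added) for 5 hr at 37 C. Viability was read in the same wells by CellTiter-Glo luminescence after 30 min at room temperature.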
Test [5] in a line: qHTS assay to identify small molecule agonists of the TGF-beta/Smad signaling pathway - cell viability counter screen (AID 1346829). Note: top concentration of the series differs between compounds; nearly all actives have a fitted effect of over 45% in size. The gist of the method:
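HEK 293T SBE-bla line, 5 hr compound exposure at 37 C, multiplexed CellTiter-Glo viability read by luminescence.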

A short description of test [6]: qHTS assay to identify small molecule agonists of the TGF-beta/Smad signaling pathway (AID 1346859; active = well fitted activation curve with a large enough effect in the signal ratio in the repeat runs, not every such curve was filed as active; the % refers to the signal ratio; note: series mostly up to about 77 µM). The gist of the method: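 SBE-bla HEK293T cells plated overnight, then compound exposure for 5 h at 37 C. Beta-lactamase reporter read with LiveBLAzer B/G FRET substrate after 2 h at room temperature, fluorescence at 405 nm excitation, 460/530 nm emission.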
The target in test [7] is Thyrotropin-releasing hormone receptor (Homo sapiens) (UniProt P34981). The test is described as follows: qHTS assay to identify small molecule antagonists of the thyrotropin-releasing hormone receptor (TRHR) signaling pathway (AID 1346877; active = well fitted inhibition curve with a large enough effect in the repeat runs, not every such curve was filed as active; note: series mostly up to about 51 µM). Put shortly:
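Overnight-plated (18 h, 37 °C) HEK293 cells expressing TRHR were dye-loaded 2 h, treated with compound, then stimulated with TRH at 1 nM final. Fluorescence intensity was captured every second for 3 min.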

Test [8] has the same target. The test is described as follows: qHTS assay to identify small molecule agonists of the thyrotropin-releasing hormone receptor (TRHR) signaling pathway (AID 1346891; calls by dose curve; note: series mostly up to about 58 µM). The gist of the method:
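HEK293 cells expressing TRHR plated 18 h at 37 C/5% CO2, calcium dye-loaded 2 h at 37 C, then compound added (agonist mode); kinetic calcium fluorescence read 3 min at 1 s intervals; 15 concentrations in triplicate.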

The nature of test [9]: Human pregnane X receptor (PXR) small molecule agonists, qHTS cell viability counter screen (AID 1346977). Note: nearly all actives have a fitted effect of over 50% in size. The gist of the method: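 PXR-Luc HepG2 cells (2,000/well, 5% charcoal-stripped FBS) preincubated 5 hr, then exposed to compounds 24 hr at 37 C. Viability read in the same wells by CellTiter-Fluor fluorescence, reagent added at 23 hr, 1 hr incubation.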
A short description of test [10]: Caspase-3/7 induction in HepG2 cells by small molecules, qHTS assay (AID 1346978). Note: nearly all actives have a fitted effect of over 15% in size. The gist of the method: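 Wild-type HepG2 cells, 2,000/well, settled 5 hr at 37 C and 5% CO2, then compound-treated for 17 hr; caspase-3/7 activity read by luminescent Caspase-Glo 3/7 after 30 min at room temperature.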
Test [11] in a line: Caspase-3/7 induction in CHO-K1 cells by small molecules, qHTS cell viability counter screen (AID 1346979). Note: nearly all actives have a fitted effect of over 35% in size. The gist of the method: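 Wild-type CHO-K1 cells (1,500/well) treated with compound after 5 h plating; after 16 h at 37C, viability read as CellTiter-Fluor fluorescence following 1 h reagent incubation, in the same wells as the caspase read.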
Test [12] in a line: Caspase-3/7 induction in CHO-K1 cells by small molecules, qHTS assay (AID 1346980). Note: nearly all actives have a fitted effect of over 15% in size. The gist of the method:
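Wild-type CHO-K1 cells exposed to compounds for 17hr at 37 C, 5% CO2. Caspase-3/7 activity then measured by Caspase-Glo 3/7 luminescence after 30min at room temperature.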

Test [13] addresses Nuclear receptor subfamily 1 group I member 2 (Homo sapiens) (UniProt O75469). As to the kind of experiment: Human pregnane X receptor (PXR) small molecule agonists, qHTS assay (AID 1346982). Note: nearly all actives have a fitted effect of over 35% in size. Note: potency is the fitted concentration of half-maximal effect. Put shortly: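 Stable HepG2 line reporting PXR-mediated CYP3A4 expression via luciferase. Treatment: 24 hr with compounds in DMSO at 37 C. Detection: ONE-Glo luminescence.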
Test [14] has as its target Acetylcholinesterase (Homo sapiens) (UniProt P22303). The test is described as follows: Acetylcholinesterase (AChE) small molecule antagonists: colormetric cell-based qHTS assay (AID 1347395; calls by dose curve; note: nearly all actives have a fitted effect of over 30% in size; note: potency is the fitted concentration of half-maximal effect). The gist of the method:
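SH-SY5Y cells attached overnight, exposed to compound 30 min at 37 C, then given DTNB/acetylthiocholine; after 90 min at 37 C, colorimetric thiocholine read gives cellular AChE activity.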

A short description of test [15]: Caspase-3/7 induction in HepG2 cells by small molecules, qHTS cell viability counter screen (AID 1346981). Note: series mostly up to about 92 µM; nearly all actives have a fitted effect of over 30% in size. Put shortly: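 Treatment of HepG2 cells with DMSO-delivered compounds ran 16 hr at 37 C following a 5-hr pre-incubation of 2,000 cells/well. CellTiter-Fluor fluorescence, read after 1 hr, served as the viability measure in a qHTS format.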
Test [16] is described as follows: qHTS assay to identify small molecule antagonists of the progesterone receptor (PR) signaling pathway - cell viability counter screen (AID 1346798). Note: nearly all actives have a fitted effect of over 50% in size. Note: potency is the fitted concentration of half-maximal effect. The gist of the method: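 PR-UAS-bla HEK293T cells, 3,000/well in 2% charcoal-stripped FBS medium, dosed with compounds plus R5020 agonist and incubated 16 h at 37C. Viability then measured in the same wells by CellTiter-Glo luminescence after 30 min at RT.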

Test [17] has as its target Nuclear receptor subfamily 1 group I member 2 (Rattus norvegicus) (UniProt Q9R1A7). The test is described as follows: Rat pregnane X receptor (rPXR) activation by small molecules, qHTS assay (AID 1346983). Note: nearly all actives have a fitted effect of over 20% in size. As to conditions: rPXR luciferase reporter cells, One-Glo luminescence, 24 h; max activation: stronger effect = higher value. The gist of the method:
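Cell-based rPXR activation assay: rPXR cells, 2,000 per well, rested 5hr at 37 C, then exposed to compounds in DMSO for 24 hr at 37 C. Luciferase activity read by One-Glo luminescence after 30 min at room temperature.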

In test [18] the target is Nuclear receptor subfamily 1 group I member 2 (Homo sapiens) (UniProt O75469). The test is described as follows: CYP3A4 induction through human pregnane X receptor (PXR) by small molecules, qHTS assay (AID 1346984). Note: nearly all actives have a fitted effect of over 40% in size. Put shortly:
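After 24 h at 37C with compound, DPX-2 cells (HepG2, co-transfected PXR response element and CYP3A4 promoter-luciferase) got 3uM final P450-Glo Luciferin-IPA for 3 h; One-Glo luminescence followed.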

For test [19] the target is unchanged. As to the kind of experiment: Human pregnane X receptor (PXR) activation by small molecules, qHTS assay (AID 1346985). Note: nearly all actives have a fitted effect of over 40% in size. Put shortly: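 DPX-2 cells (HepG2 co-transfected with a PXR response element and a CYP3A4-promoter luciferase construct) were seeded at 2,000 per well, rested 5 hr at 37C, then exposed to DMSO-dissolved compounds for 24 hr. Activation was read as luciferase luminescence.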
% is set by controls: 0 for no effect and ±100 for the full control effect.

Chain of Progesterone receptor (Homo sapiens) (P06401 whole entry, looked up): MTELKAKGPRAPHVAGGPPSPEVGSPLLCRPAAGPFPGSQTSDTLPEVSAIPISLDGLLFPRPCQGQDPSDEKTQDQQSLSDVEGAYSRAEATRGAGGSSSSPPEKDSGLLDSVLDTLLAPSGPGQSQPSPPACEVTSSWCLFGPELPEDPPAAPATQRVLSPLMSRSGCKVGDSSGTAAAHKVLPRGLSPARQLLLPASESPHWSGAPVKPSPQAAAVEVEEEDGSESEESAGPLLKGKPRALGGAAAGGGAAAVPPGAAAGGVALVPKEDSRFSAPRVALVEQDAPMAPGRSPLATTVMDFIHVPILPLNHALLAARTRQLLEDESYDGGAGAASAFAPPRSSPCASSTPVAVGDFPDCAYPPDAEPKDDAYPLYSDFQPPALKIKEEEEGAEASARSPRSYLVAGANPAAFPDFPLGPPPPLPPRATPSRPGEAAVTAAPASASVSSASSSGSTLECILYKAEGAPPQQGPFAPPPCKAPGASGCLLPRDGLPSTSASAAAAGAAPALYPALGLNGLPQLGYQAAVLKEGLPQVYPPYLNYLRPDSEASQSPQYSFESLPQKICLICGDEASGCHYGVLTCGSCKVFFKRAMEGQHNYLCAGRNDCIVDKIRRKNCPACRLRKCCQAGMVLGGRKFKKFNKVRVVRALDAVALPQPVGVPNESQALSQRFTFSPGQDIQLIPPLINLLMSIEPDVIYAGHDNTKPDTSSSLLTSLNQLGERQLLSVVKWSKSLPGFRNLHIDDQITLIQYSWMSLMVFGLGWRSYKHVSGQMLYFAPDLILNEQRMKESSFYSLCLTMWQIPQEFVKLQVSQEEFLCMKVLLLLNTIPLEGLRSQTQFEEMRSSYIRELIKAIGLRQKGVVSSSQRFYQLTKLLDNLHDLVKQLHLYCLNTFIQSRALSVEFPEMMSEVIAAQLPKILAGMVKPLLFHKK
Chain of Acetylcholinesterase (Homo sapiens) (P22303 whole entry, looked up): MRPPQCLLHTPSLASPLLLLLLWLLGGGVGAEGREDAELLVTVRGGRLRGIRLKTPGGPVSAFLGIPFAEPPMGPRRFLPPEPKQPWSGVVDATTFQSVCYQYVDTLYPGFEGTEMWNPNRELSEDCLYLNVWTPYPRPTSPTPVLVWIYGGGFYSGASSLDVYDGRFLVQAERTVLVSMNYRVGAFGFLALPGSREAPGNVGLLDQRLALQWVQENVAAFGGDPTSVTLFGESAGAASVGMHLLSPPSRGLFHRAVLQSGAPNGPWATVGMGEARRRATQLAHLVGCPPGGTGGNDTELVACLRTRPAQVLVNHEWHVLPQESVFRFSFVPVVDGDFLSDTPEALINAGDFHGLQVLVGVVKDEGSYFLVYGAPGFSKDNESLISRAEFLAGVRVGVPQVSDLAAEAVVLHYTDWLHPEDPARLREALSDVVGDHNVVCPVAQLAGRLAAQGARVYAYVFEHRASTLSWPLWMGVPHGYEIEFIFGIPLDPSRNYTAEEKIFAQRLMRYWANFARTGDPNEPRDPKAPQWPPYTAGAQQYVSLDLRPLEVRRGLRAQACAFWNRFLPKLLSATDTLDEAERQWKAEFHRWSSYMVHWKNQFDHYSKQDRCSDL
Chain of Nuclear receptor subfamily 1 group I member 2 (Homo sapiens) (O75469 whole entry, looked up): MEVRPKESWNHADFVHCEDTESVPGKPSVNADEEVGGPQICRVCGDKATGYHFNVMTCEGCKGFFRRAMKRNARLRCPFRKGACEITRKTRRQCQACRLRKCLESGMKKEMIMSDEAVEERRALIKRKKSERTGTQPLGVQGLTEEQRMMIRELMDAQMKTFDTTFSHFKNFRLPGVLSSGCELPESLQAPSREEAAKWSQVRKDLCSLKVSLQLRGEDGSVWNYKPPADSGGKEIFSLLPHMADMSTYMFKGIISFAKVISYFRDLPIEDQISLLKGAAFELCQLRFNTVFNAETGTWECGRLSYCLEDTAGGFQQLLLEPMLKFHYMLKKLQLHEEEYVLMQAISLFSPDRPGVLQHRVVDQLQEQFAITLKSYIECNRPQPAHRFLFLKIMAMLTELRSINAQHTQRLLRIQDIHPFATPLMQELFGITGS
Chain of Thyrotropin-releasing hormone receptor (Homo sapiens) (P34981 whole entry, looked up): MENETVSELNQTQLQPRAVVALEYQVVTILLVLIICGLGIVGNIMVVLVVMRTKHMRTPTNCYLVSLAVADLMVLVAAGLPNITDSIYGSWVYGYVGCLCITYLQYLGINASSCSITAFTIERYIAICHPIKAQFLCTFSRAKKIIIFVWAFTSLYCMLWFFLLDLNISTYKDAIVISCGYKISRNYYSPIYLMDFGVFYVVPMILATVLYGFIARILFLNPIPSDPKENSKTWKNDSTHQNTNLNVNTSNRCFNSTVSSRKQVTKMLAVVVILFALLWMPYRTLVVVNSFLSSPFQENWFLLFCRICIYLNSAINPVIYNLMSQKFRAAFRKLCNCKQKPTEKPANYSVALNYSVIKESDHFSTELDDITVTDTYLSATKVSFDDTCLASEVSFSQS
Chain of Nuclear receptor subfamily 1 group I member 2 (Rattus norvegicus) (Q9R1A7 whole entry, looked up): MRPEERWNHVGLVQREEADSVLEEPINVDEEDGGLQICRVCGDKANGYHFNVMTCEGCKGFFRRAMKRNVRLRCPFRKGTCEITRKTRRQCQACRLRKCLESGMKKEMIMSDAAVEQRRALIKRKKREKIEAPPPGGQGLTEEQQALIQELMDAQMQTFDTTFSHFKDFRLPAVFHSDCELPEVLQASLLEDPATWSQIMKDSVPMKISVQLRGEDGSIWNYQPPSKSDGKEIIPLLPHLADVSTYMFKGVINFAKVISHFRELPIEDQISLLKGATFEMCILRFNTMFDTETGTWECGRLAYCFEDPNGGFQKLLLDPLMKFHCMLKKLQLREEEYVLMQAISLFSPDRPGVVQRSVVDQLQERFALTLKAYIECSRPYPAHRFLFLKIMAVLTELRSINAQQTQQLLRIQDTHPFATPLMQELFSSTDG

On to `CC1CCC(=O)O1` (configuration not stated), for which the Potency result in test [1], in test [2], in test [3], in test [4], in [9] and in test [10] was “inactive” throughout. In addition, the Potency result in test [11], in [12], in test [13] and in test [14] was “inactive” throughout. In addition, the compound was called inactive in test [5], in test [6], in [7] and in test [8].

As to `Clc1cccc(N2CCNCC2)c1`, the Potency entry in test [1], in test [2], in test [4], in test [9], in [10] and in test [11] was “inactive” throughout. Besides, the Potency entry in [12], in test [15] and in test [14] was “inactive” each time. For the same compound, the outcome in test [6] was inactive.

For the compound `CC(C)(C)NCC(O)c1cc(Cl)c(N)c(Cl)c1` (configuration not stated), the Potency entry in test [16], in [3], in test [4], in test [10], in test [11] and in test [12] was “inactive” in each case. Besides, the Potency result in [13], in [18], in [19] and in test [14] was “inactive” throughout. Moreover, the outcome in [5] and in test [6] was inactive. The max activation in test [17] is -2.23%.

In the case of `ClC(Cl)Br`, the Potency result in [1], in test [2], in test [16], in [3], in test [9] and in [10] was “inactive” in each case. Also, the Potency entry in [11], in [12], in test [15], in [13] and in test [14] was “inactive” each time. Further, the compound was classed as inactive in [5], in test [6], in test [7] and in test [8].

Consider `C1CCC(C2CCCCC2)CC1`, for which the Potency entry in [1], in [4], in test [9], in [10], in [11] and in test [12] was “inactive” throughout. Besides, the Potency entry in [15] and in test [14] was “inactive” each time. Also, the Potency was 15.4 µM (active) in test [16] and 8.63 µM (active) in test [3]. Besides, the outcome in test [5], in test [6] and in test [7] was inactive.

`COc1ccc2c(c1OC)CN1CCc3cc4c(cc3C1C2)OCO4` (configuration not stated): the Potency entry in [16], in test [3], in [4], in [9], in test [10] and in test [12] was “inactive” each time. The Potency entry in test [15], in [13], in test [18] and in [19] was “inactive” each time. In addition, the compound was classed as inactive in test [5], in [6], in test [7] and in test [8]. The max activation in [17] is 0.596%. Besides, the Potency in [14] was 8.71 µM (active).

For the compound `COP(N)(=S)Oc1ccccc1C(=O)OC(C)C` (configuration not stated), the Potency entry in test [1], in [16], in test [3], in test [9], in test [10] and in [11] was “inactive” throughout. Further, the Potency result in test [15] was “inactive”. Besides, the compound was classed as inactive in test [5] and in [6].

Consider `CCOC(=O)NC(=S)Nc1ccccc1NC(=S)NC(=O)OCC`, for which the Potency entry in test [1], in test [3], in test [4], in test [9], in [10] and in test [12] was “inactive” in each case. The Potency entry in test [15] and in [14] was “inactive” each time. For the same compound, the call in test [5], in [6] and in [8] was inactive. Further, in test [13], the Potency was 27.3 µM (active).
